Test results reported in PubChem BioAssay (NCATS).
Results filed as inconclusive are left out. Active and inactive are the calls of the source. The call rests on the fitted dose curve; in most records, active means well fitted curve in the direction sought with a large enough effect; inconclusive means small, poorly fitted or top-dose-only effect, or another doubt; inactive means no such curve, though single readings can be large; an effect the other way counts as inactive or inconclusive.

What was measured:
[1] = tested on: KB-3-1; assay: Cytotoxic Profiling of Annotated Libraries Using Quantitative High-Throughput Screening (AID 1296008); details: Five cell lines viability, CellTiter-Glo ATP luminescence, 48-72 h; max response: stronger effect = lower value; further: nearly all actives have a fitted effect of over 60% in size; on max response: on the % scale 0 is the no-effect control and ±100 the full control effect
Procedure, shortened: (§1)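 Cells exposed to compounds for 48 or 72 hr at 37 degrees Celsius. Viability read as ATP-coupled luminescence with CellTiter-Glo after 10 min at room temperature.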

[2] = tested on: NIH3T3; assay: as above; details: Five cell lines viability, CellTiter-Glo ATP luminescence, 48-72 h; max response: stronger effect = lower value
Procedure, shortened: as §1

[3] = tested on: HACAT; assay: qHTS assay to identify novel small-molecules to repurpose for Merkel cell carcinoma treatment (AID 1296009); details: MCC and control cell lines, CellTiter-Glo viability, 72 h; at 44.8 µM (top of the series) unless noted; further: nearly all actives have a fitted effect of over 60% in size
Procedure, shortened: (§2)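 CellTiter-Glo luminescence after 72 hr compound exposure at 37 degree celsius gave cell viability. Libraries NPC and MIPE were run as 8- and 11-point dose responses; RLUs normalized to DMSO (negative) and no-cell (cytotoxicity) controls.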

[4] = tested on: HEK293T; assay: as above; details: MCC and control cell lines, CellTiter-Glo viability, 72 h; series mostly up to 44.8 µM
Procedure, shortened: as §2

[5] = tested on: NIH3T3; assay: as above; details: MCC and control cell lines, CellTiter-Glo viability, 72 h; at 44.8 µM (top of the series) unless noted
Procedure, shortened: as §2

[6] = tested on: C33A; assay: Primary qHTS to identify gynecologic anti-cancer compounds using libraries of approved drugs and bioactive compounds (AID 1345084); details: Gynecologic cancer cell panel viability, ATPlite luminescence, 48 h; series mostly up to 57.5 µM; further: on the % scale 0 is the no-effect control and ±100 the full control effect; nearly all actives have a fitted effect of over 55% in size
Procedure, shortened: (§3)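 Cytotoxicity screen measuring ATP content by luciferase luminescence. Each compound is applied at five concentrations for 48 h at 37 C with 5% CO2.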

[7] = tested on: CAOV3; assay: as above; details: Gynecologic cancer cell panel viability, ATPlite luminescence, 48 h; series mostly up to 57.5 µM
Procedure, shortened: as §3

[8] = tested on: CASKI; assay: as above; details: Gynecologic cancer cell panel viability, ATPlite luminescence, 48 h; series mostly up to 57.5 µM
Procedure, shortened: as §3

[9] = tested on: Es-2; assay: as above; details: Gynecologic cancer cell panel viability, ATPlite luminescence, 48 h; series mostly up to 57.5 µM
Procedure, shortened: as §3

[10] = tested on: HeLa; assay: as above; details: Gynecologic cancer cell panel viability, ATPlite luminescence, 48 h; series mostly up to 57.5 µM
Procedure, shortened: as §3

[11] = tested on: Hek293T; assay: as above; details: Gynecologic cancer cell panel viability, ATPlite luminescence, 48 h, control line for the selectivity index; series mostly up to 57.5 µM
Procedure, shortened: as §3

[12] = tested on: JEG-3; assay: as above; details: Gynecologic cancer cell panel viability, ATPlite luminescence, 48 h; series mostly up to 57.5 µM
Procedure, shortened: as §3

[13] = tested on: OV90; assay: as above; details: Gynecologic cancer cell panel viability, ATPlite luminescence, 48 h; series mostly up to 57.5 µM
Procedure, shortened: as §3

[14] = tested on: PA-1; assay: as above; details: Gynecologic cancer cell panel viability, ATPlite luminescence, 48 h; series mostly up to 57.5 µM
Procedure, shortened: as §3

COc1cc(C2c3cc(O)c(OC)cc3CC(CO)C2CO)ccc1O (configuration not stated)
inactive: outcome [1] | outcome [2] | outcome [3] | Potency [4] | outcome [5] | Potency [6] | Potency [7] | Potency [8] | Potency [9] | Potency [10] | Potency [11] | Potency [12] | Potency [13] | Potency [14]

O=C(NN1CCCCC1)c1nn(-c2ccc(Cl)cc2Cl)c(-c2ccc(C#Cc3ccc(C(F)(F)F)cc3)s2)c1CNS(=O)(=O)N1CCCC1
inactive: max response [1] 4.58% | outcome [2] | outcome [3] | Potency [4] | outcome [5] | Potency [6] | Potency [7] | Potency [8] | Potency [9] | Potency [10] | Potency [11] | Potency [12] | Potency [13] | Potency [14]

O=C(CCCCc1ccc2ccccc2c1)C(F)(F)F
inactive: max response [1] 2.37% | outcome [2] | outcome [3] inactive [at 92 µM] | Potency [4] | outcome [5] inactive [at 92 µM] | Potency [6] | Potency [7] | Potency [8] | Potency [9] | Potency [10] | Potency [11] | Potency [12] | Potency [13] | Potency [14]

CC(=O)N[C@H]1CCN(c2ccc(C3=NOC(CN[S+](=O)([O-])C(C)C)C3)cc2F)C1 (some centres not stated)
inactive: max response [1] -0.511% | outcome [2] | outcome [3] | Potency [4] | outcome [5] | Potency [6] | Potency [7] | Potency [8] | Potency [9] | Potency [10] | Potency [11] | Potency [12] | Potency [13] | Potency [14]

CC(=O)OC[C@@]12[C@H](O)C[C@@H](C)[C@]3(C[C@@H](c4ccoc4)OC3=O)[C@H]1C[C@H](O)C[C@]21CO1
inactive: outcome [1] | outcome [2] | outcome [3] inactive [at 17.4 µM] | Potency [4] | outcome [5] inactive [at 17.4 µM] | Potency [6] | Potency [7] | Potency [8] | Potency [9] | Potency [10] | Potency [11] | Potency [12] | Potency [13] | Potency [14]

C[C@@H]1CC[C@]2(C(=O)O[C@@H]3O[C@H](CO)[C@@H](O)[C@H](O)[C@H]3O)CC[C@]3(C)C(=CCC4[C@@]5(C)C[C@@H](O)[C@H](O)C(C)(C)C5CC[C@]43C)C2[C@]1(C)O (some centres not stated)
inactive: max response [1] 0.448% | outcome [2] | outcome [3] inactive [at 17.4 µM] | Potency [4] | outcome [5] inactive [at 17.4 µM] | Potency [6] | Potency [7] | Potency [8] | Potency [9] | Potency [10] | Potency [11] | Potency [12] | Potency [13] | Potency [14]

O=C(O[C@H]1[C@@H]2C=CO[C@@H](O[C@@H]3O[C@H](CO)[C@@H](O)[C@H](O)[C@H]3O)[C@@H]2[C@@]2(CO)O[C@@H]12)c1ccc(O)cc1
inactive: max response [1] 3.57% | outcome [2] | outcome [3] inactive [at 17.4 µM] | Potency [4] | outcome [5] inactive [at 17.4 µM] | Potency [6] | Potency [7] | Potency [8] | Potency [9] | Potency [10] | Potency [11] | Potency [12] | Potency [13] | Potency [14]

O=S(=O)(NC1CCNCC1)c1cc(S(=O)(=O)c2ccccc2)ccc1C(F)(F)F
inactive: max response [1] 3.12% | outcome [2] | outcome [3] | Potency [4] | outcome [5] | Potency [6] | Potency [7] | Potency [8] | Potency [9] | Potency [10] | Potency [11] | Potency [12] | Potency [13] | Potency [14]

COC(=O)C1C(c2ccc(O)cc2)C(C(=O)OC)C1c1ccc(O)cc1 (configuration not stated)
inactive: outcome [1] | outcome [2] | outcome [3] | Potency [4] | outcome [5] | Potency [6] | Potency [7] | Potency [8] | Potency [9] | Potency [10] | Potency [11] | Potency [12] | Potency [13] | Potency [14]

COc1cc(/C=C/C(=O)OC2CC(C)=C(C(=O)O)/C2=C/CO[C@@H]2O[C@H](CO)[C@@H](O)[C@H](O)[C@H]2O)ccc1O (some centres not stated)
inactive: outcome [1] | outcome [2] | outcome [3] inactive [at 17.4 µM] | Potency [4] | outcome [5] inactive [at 17.4 µM] | Potency [6] | Potency [7] | Potency [8] | Potency [9] | Potency [10] | Potency [11] | Potency [12] | Potency [13] | Potency [14]

COc1c2c(c(C)c3c1C(=O)OC3)OC1(C)CC(O)C3(O)C(C)(C)OC(=O)CCC3(C)C1C2 (configuration not stated)
inactive: max response [1] 8.81% | outcome [2] | outcome [3] inactive [at 17.4 µM] | Potency [4] | outcome [5] inactive [at 17.4 µM] | Potency [6] | Potency [7] | Potency [8] | Potency [9] | Potency [10] | Potency [11] | Potency [12] | Potency [13] | Potency [14]

CO[C@@H](Cc1ccc(OCCc2nc(-c3ccccc3)oc2C)c2ccsc12)C(=O)O
inactive: max response [1] -3.49% | outcome [2] | outcome [3] | Potency [4] | outcome [5] | Potency [6] | Potency [7] | Potency [8] | Potency [9] | Potency [10] | Potency [11] | Potency [12] | Potency [13] | Potency [14]

C=C1CCC2C(C)(C)CC(=O)CC2(C)C1CCC(C)CCOC(C)=O (configuration not stated)
inactive: max response [1] 5.05% | outcome [2] | outcome [3] | Potency [4] | outcome [5] | Potency [6] | Potency [7] | Potency [8] | Potency [9] | Potency [10] | Potency [11] | Potency [12] | Potency [13] | Potency [14]
